Among the data in PubChem BioAssay are z-score values, retold here.

Several values for one entry are separate records, joined by “and”; a condition that tells them apart may be missing. Equal entries are not always repeated.

The nature of this test: JC-1 mitochondrial signal, unstimulated MM1S myeloma – cell-based, JC-1 fluorescence, 24 h, 100 nL compound, profiling panel (AID 1170). Note: test concentration not given here. Particulars: MM1S mitochondrial potential, higher = more signal.
Regarding `CO[C@H]1COC(=O)CC=C[C@@H](C)COC(=O)[C@H](CCSC)NC(=O)CC=C[C@@H]1C`, the z-score was 0.588 and 1.85.

For the molecule `C=CCN(CCCCC)C(=O)C1N(C(C)(C)CO)C(=O)C2C(C(=O)O)C3C=CC21O3` (configuration not stated), the z-score is 0.861 and 0.681.

For the molecule `C=CCN1C(=O)[C@]2(O[C@H](CCn3cc(CCO)nn3)[C@@H]([Si](C)(C)c3ccc(OC)cc3)[C@@H]2C)c2cc(N3C(=O)c4cccc5cccc3c45)ccc21`, the z-score was -2.27 and -1.98.

Regarding `CCC[C@@H]1C[C@@]1(CCC)[C@@H](NC(=O)c1ccc(-c2ccccc2)cc1)c1cccc(Cl)c1`, the z-score is -0.647 and -1.16.

For the molecule `C[C@@H]1CC[C@H]2C(=O)O[C@H](CN=[N+]=[N-])CN2[C@H]1c1ccc(Br)cc1`, the z-score is -1.02 and 0.242.

In the case of `C[C@@H]1CN2[C@@H](CC[C@@H](C)[C@@H]2c2ccc(Br)cc2)C(=O)O1`, the z-score was 1.26 and -0.901.

Consider `COc1ccc(O[C@H]2C=C[C@@H](c3ccccc3)O[C@@H]2COC(=O)CCC(C)=NO[C@H](C)c2cn([C@H](CO)Cc3ccccc3)nn2)cc1`, for which the z-score is -0.704 and 0.182.

As to `CON(C)C(=O)c1nnc2c3ccccc3n(S(=O)(=O)c3ccc(C)cc3)c2n1`, the z-score is -0.436 and -0.72.

On to `COc1ccc(COC(=O)NN=C2C[C@@H](O)[C@@H](O)[C@@H]3[C@@H]4C(=O)N(C(C)(C)C)C(=O)[C@@H]4CC[C@H]23)cc1`, for which the z-score was -0.527.

On to `COC(=O)C1=C(C)N(Cc2ccccc2)[C@]23O[C@](C(=O)OC)(C(=O)N2[C@@H]1c1ccccc1)[C@@H](C(=O)OC)[C@H]3C(=O)OC`, for which the z-score was -0.142 and -0.237.

For the molecule `C[C@@H]1CC[C@H]2C(=O)NC[C@@H](O)CN2[C@H]1c1ccc(Br)cc1`, the z-score was 0.0814 and -0.633.

Take `C#CCCCON=C1C[C@@H](O)[C@@H](O)[C@@H]2[C@@H]3C(=O)N(C4CCCCC4)C(=O)[C@@H]3CC[C@H]12`: the z-score is -0.353.
